From PubChem BioAssay
MBNL1-CUG inh: blocks human MBNL1 binding to CUG repeat RNA | actives 0.036% (n = 280,000) | Potency, µM (top dose mostly 57.5 µM), for the others: at the highest dose activity change, negative = inhibition, actives largely listed as inhibitors | TR-FRET MBNL1-His/biotin-(CUG)12 binding, 665/545 ratio; active = well fitted inhibition curve with a large enough effect in the signal ratio, with a control signal flat, not every such curve was filed as active; inconclusive = small, poorly fitted or top-dose-only effect, or effect the other way, or a change in a side signal; inactive = no such curve, though single readings can be large or run the other way; the % refers to the signal ratio; also: potency is read from the fitted curve at half-maximal effect; % is scaled to controls: 0 for no effect and ±100 for the full control effect
Target sequence (Q9NR56 whole entry, looked up): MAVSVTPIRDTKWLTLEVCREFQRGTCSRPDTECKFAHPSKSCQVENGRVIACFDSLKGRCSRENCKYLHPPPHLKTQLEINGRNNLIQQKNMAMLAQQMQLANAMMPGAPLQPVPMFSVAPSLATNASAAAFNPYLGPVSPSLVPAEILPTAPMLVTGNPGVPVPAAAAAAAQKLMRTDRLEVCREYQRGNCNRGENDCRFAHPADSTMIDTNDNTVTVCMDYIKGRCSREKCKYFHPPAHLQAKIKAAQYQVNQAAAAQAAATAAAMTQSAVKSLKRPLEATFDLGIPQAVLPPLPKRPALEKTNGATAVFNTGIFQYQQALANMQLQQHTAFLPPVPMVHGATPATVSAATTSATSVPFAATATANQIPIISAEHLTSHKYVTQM
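Inhibition of protein-RNA binding appears as loss of TR-FRET between terbium anti-His antibody on MBNL1-His and streptavidin-XL665 on biotin-(CUG)12. Activity is normalized to buffer-only and uninhibited-complex controls.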
CBFb-RUNX1 inh: blocks binding between human CBF-beta and RUNX1 | AlphaScreen CBFb-His/RUNX1-biotin binding, biochemical | AID 1477 | Potency, µM (series often up to 59.8 µM), for the others: at the highest dose activity, negative = inhibition, hits mostly inhibitors | 230,000 tested, under 10 active; also: % of control where 0% means no effect
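CBFb-His/RUNX1-biotin, 30 nM each, preincubated 20 min RT; compound 15 min RT; Ni + streptavidin beads 50 ng each, 90 min RT; AlphaScreen read.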
RORgamma inh: inhibitors of mouse ROR gamma transcriptional activity; Drosophila S2 Gal4-RORgamma UAS-luciferase reporter, 20 h; P51450; Potency, µM (highest dose often 53.6 µM), inactives show top-dose activity change, negative = inhibition, hits mostly inhibitors; actives 5.4% (n = 310,000); also: potency is read from the fitted curve at half-maximal effect; % is scaled to controls: 0 for no effect and ±100 for the full control effect; nearly all actives have a fitted effect of over 60% in size
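A Gal4/UAS one-hybrid system in insect cells: metallothionein-promoter Gal4–ROR gamma fusion plus Photinus luciferase reporter. Copper sulfate 700 uM final, 20 hr ambient incubation, luminescent detection after 10 min with reagent.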
CtBP-E1A inh: CtBP/E1A binding inhibition; AlphaScreen GST-E1A/His-CtBP binding, 1536-well; hits give low values; activity change, % (concentration not given with the values); actives 0.49% (n = 340,000); AID 651724; in the data active = activity change below about -65%; inconclusive = mostly about -30% to -63%; also: % is scaled to controls: 0 for no effect and ±100 for the full control effect
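Protein mix (5X: 125 nM each GST-E1A, His-CtBP) was incubated with pinned compound 2 h at 37 deg C in dark, in 50 mM Tris pH 8.0 buffer with 300 mM NaCl. Glutathione donor and nickel acceptor beads followed; AlphaScreen signal read after 1 h.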
Gal4-VP16 FLuc: counter-screen for ROR gamma inhibitors: Gal4-VP16 reporter | Drosophila S2 Gal4-VP16 UAS-luciferase, luminescence, 20 h | Potency, µM (highest dose often 53.6 µM), for the others: at the top dose activity, negative = inhibition, hits mostly inhibitors | actives 3.5% (n = 310,000);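 also: Gal4-VP16 expression switched on by copper sulfate through the metallothionein promoter; potency is read from the fitted curve at half-maximal effect; % is scaled to controls: 0 for no effect and ±100 for the full control effect; nearly all actives have a fitted effect of over 50% in size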
Six1-Eya2 inh: Six1/Eya2 interaction inhibition. Q15475+O00167. AlphaScreen GST-Six1/His-Eya2 binding, biochemical; hits give low values. activity change, % (concentration not given with the values). actives 0.56% (n = 360,000); in the data active = activity change below about -65%; inconclusive = mostly about -30% to -63%; also: % is scaled to controls: 0 for no effect and ±100 for the full control effect
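Compounds are tested against tagged Six1 and Eya2 proteins bridged by glutathione donor and nickel acceptor beads; after a one-hour incubation at 37 °C without light, AlphaScreen emission is recorded.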
The depositor's hits bear a star; ? = inconclusive; / = no result given; [ ] = remark or other dose. Most compounds without a hit are left out; they make up all but 5.5% or so of the library. Unless noted, calls follow the shape of the dose curve; as a rule, active = well fitted curve in the direction sought with a large enough effect; inconclusive = small, poorly fitted or top-dose-only effect, or another doubt; inactive = no such curve, though single readings can be large; an effect the other way counts as inactive or inconclusive.

SMILES | MBNL1-CUG inh | CBFb-RUNX1 inh | RORgamma inh | CtBP-E1A inh | Gal4-VP16 FLuc | Six1-Eya2 inh
COc1ccc(-c2nc(-c3ccccc3)c(NCc3ccccc3)o2)cc1 | / | 6% | 12% | / | -5% | /
CCn1c(=O)c(-c2nc3ccccc3[nH]2)c(O)c2ccccc21 | -9% | 4% | 0.16µM* | 0 | 0.63µM* | 2
CCc1ccc(/C=C2\SC(=S)N(CCCC(=O)Nc3ccccn3)C2=O)cc1 | -5% | -7% | 0.28µM* | -11 | 1.4µM* | ?
Cc1cc(C)c(C#N)c(SCc2cn3c(C)cccc3n2)n1 | -4% | -22% | 11µM* | -14 | ? | -11
COc1ccc(CCN2CC(C(=O)NCCc3cn[nH]c3)CCC2=O)cc1 (centres undefined) | 2% | / | 2% | 0 | -11% | 7
CCOc1c(OC(C)=O)ccc(/C=C/c2ccc3cccc(OC(C)=O)c3n2)c1[N+](=O)[O-] | 9% | -18% | 3.2µM* | -25 | 3.5µM* | -13
S=c1[nH]ncn1/N=C/c1cccc(Oc2ccccc2)c1 | 6% | -4% | 2.8µM* | -11 | 7.1µM* | -7
COCCNC(=S)NNC(=O)CSCc1ccc(Cl)cc1Cl | -6% | 4% | 10µM* | 0 | -28% | -3
Cn1c(=O)c(-c2cccc(Cl)c2)nc2cncnc21 | / | / | -30% | / | -5% | /
COc1ccc(-c2ccc(/C=N/NC(=O)c3cccnc3)o2)c([N+](=O)[O-])c1 | ? | ? | 20µM* | 11 | ? | 5
O=C(NC(=S)Nc1cc(C(F)(F)F)ccc1N1CCOCC1)c1sc2ccccc2c1Cl | ? | -1% | 2.2µM* | 1 | 4µM* | -1
Cc1ccccc1OCC(=O)N/N=C/c1ccccn1 | 5% | -9% | 14µM* | -1 | 7% | -3
COC(=O)c1ccc(CSc2nccn2C)cc1 | -10% | 10% | 25% | 4 | -4% | 6
C=CCN(C(=O)CCC(=O)Nc1cc(C)on1)C(C(=O)NC1CCCC1)c1ccc(Cl)cc1 (centres undefined) | -6% | / | 15% | 3 | -1% | 4
CC(C)N=c1scc(-c2cccs2)n1/N=C/c1ccc(O)c(O)c1O | / | ? | ? | ? | ? | -76*
CC(O)CNC1c2ccccc2CC1O (centres undefined) | / | / | / | 4 | / | 1
Cc1n[nH]c(C)c1CCCCOc1ccccc1F | 3% | / | ? | 1 | ? | 2
COc1ccc(-c2csc(CCn3nc(C)cc3C)n2)cc1OC | 0% | -3% | 16% | -4 | -1% | -4
CC1(C)C2CC=C(/C=N/n3cnnc3)C1C2 (centres undefined) | 4% | 3% | -5% | 1 | -4% | 6
COc1ccc(Cl)cc1NC(=S)NCc1ccco1 | -8% | -5% | 18µM* | -5 | ? | -9
CCC1CCC2(CC1)NC(=O)N(CC(=O)N1CCc3ccccc31)C2=O (centres undefined) | / | / | / | -10 | / | 2
C=CCNc1nnc(SC2CC(=O)N(c3ccc(OCCC)cc3)C2=O)s1 (centres undefined) | 13% | 0% | ? | -2 | 18µM* | 11
Cc1ccc(NC(=O)C2CC(=O)N/C(=N/NC(=O)c3ccc(C)cc3)S2)cc1 (centres undefined) | 0% | -3% | 2.2µM* | -23 | 10µM* | -6
Oc1ccccc1N=Nc1ccccc1O | 31% | / | 1.4µM* | / | -24% | -86*
S=c1[nH]nc(CCc2ccccc2)n1-c1ccc(Cl)cc1 | 2% | -4% | 1.8µM* | -1 | ? | 0
CCOc1ccccc1C(=O)NC1CCNCC1 | -2% | / | 1%[1.91 µM] | 0 | 7% | 9
COc1ccc(Cl)cc1NC(=S)NCCO | 1% | 5% | 4% | 5 | -6% | 0
Clc1ccc(CNc2nc(CN3CCOCC3)nc3scc(-c4ccccc4)c23)cc1 | 21% | -4% | 11µM* | -19 | 8.9µM* | -27
Cc1ccc(S(=O)(=O)N(C)CC(=O)Nc2cc(C)ccn2)cc1 | / | / | / | -12 | / | 3
